Compounds with a hit are over-represented: about 4% of the library has one in this group of screens.
Mtb betalactam: beta-lactam sensitization of Mtb H37Rv; actives 0.27% (n = 330,000); AID 434955; M. tuberculosis H37Rv growth with meropenem, percent inhibition; inhibition, % at 25 µM;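 note: growth measured after seven days incubation then overnight dye step; 0% = bacteria only wells and 100% = bacteria with antibiotic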
Rv3671c protease: inhibitors of M. tuberculosis serine protease Rv3671c; actives 0.048% (n = 320,000); AID 2606; inhibition, % at 5.96 µM; in the data active = inhibition above about 38%;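 note: extracellular domain of Rv3671c used as enzyme; 0% = enzyme with DMSO and 100% = no enzyme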
GDH-TPI inh: counter-screen for M. tuberculosis FBA inhibitors: GDH-TPI coupled enzymes; actives 1.2% (n = 360,000); GDH-TPI coupled enzyme counterscreen, NADH absorbance; inhibition, % at 4.8 µM; in the data active = inhibition above about 30%;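 note: 0% = DMSO wells and 100% = wells lacking the enzyme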
Mtb FBA inh: Mtb fructose-bisphosphate aldolase inhibition. P9WQA3. purified M. tuberculosis FBA, fluorescence read-out. inhibition, % at 1 µM. actives 2.3% (n = 360,000); in the data active = inhibition above about 27%;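 note: 0% = vehicle and 100% = reference inhibitor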
UGM FP inh: Mtb UDP-galactopyranose mutase inhibition. P9WIQ1. purified UGM, fluorescence polarization probe displacement. inhibition, % at 10 µM. actives 0.06% (n = 320,000). AID 504406; in the data active = inhibition above about 10%, passing the limit was not always enough; inconclusive = no clear call, values can overlap the other calls
Target sequence (P9WIQ1 whole entry, looked up): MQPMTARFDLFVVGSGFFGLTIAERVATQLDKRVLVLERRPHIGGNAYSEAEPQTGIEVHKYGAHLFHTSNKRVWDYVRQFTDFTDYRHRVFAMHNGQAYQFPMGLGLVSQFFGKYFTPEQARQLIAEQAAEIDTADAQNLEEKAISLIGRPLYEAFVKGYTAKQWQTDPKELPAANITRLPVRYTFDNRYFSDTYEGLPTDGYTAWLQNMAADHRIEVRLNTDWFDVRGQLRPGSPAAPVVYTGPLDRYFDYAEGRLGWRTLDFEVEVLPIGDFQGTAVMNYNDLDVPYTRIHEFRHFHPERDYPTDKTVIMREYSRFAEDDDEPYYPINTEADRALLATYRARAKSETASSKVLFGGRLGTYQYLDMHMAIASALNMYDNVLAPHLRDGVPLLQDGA
RecA intein inh: Mtb RecA intein splicing inhibition; cell-free RecA intein splicing, fluorescence; actives 0.75% (n = 290,000); P9WHJ3; inhibition, % (no concentration beside the values); AID 2221; in the data active = inhibition above about 30%; inconclusive = no clear call, values can overlap the other calls;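 note: 0% = vehicle wells and 100% = reference inhibitor control wells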
GFP chromophore: counter-screen: blocks GFP chromophore formation | actives 83% (n = 2,100) | cell-free GFP chromophore formation, fluorescence | AID 434968 | shares compounds with RecA intein inh | EC50, µM
Numbers without * were called inactive; u = inconclusive; x = not tested or not shown; + = active, no number. Unless noted, the rule behind the calls is not given here.

SMILES | Mtb betalactam | Rv3671c protease | GDH-TPI inh | Mtb FBA inh | UGM FP inh | RecA intein inh | GFP chromophore
Cc1ccccc1NC(=O)c1nc(S(C)(=O)=O)ncc1Cl | 90 | 3 | 4 | -2 | 1 | x | x
COc1ccc(OCCn2c(C)c(/C=N/n3cnnc3)c3ccccc32)cc1 | 0 | 1 | 12 | 4 | 0 | -1 | x
CCCCn1c(-c2ccc(Cl)cc2)nc2c(=O)n(C)c(=O)[nH]c21 | x | x | 0 | 17 | x | x | x
O=C(CSCc1cc(=O)n2ccsc2n1)Nc1ccc(F)cc1 | -2 | 3 | -1 | -2 | -1 | -3 | x
CCCc1c(C(=O)NNc2cccc(Cl)c2)cnn1-c1ccccc1 | 93 | -5 | 1 | 1 | 0 | 32* | >38
Nc1cc(Cl)nc(N/N=C/c2ccccc2[N+](=O)[O-])n1 | 3 | 2 | 7 | 1 | 1 | -2 | x
CCN(CC)c1ccc2c(c1)CCCN2 | 25 | -19 | x | x | 0 | 33* | >38
CCn1cc(/C=C(\NC(=O)c2ccccc2Cl)C(=O)NCCN2CCOCC2)c2ccccc21 | -6 | 0 | 22 | -5 | 3 | 1 | x
CC(=O)Nc1cnc(-c2ccc3c(c2)OCO3)cn1 | x | x | 14 | 1 | x | x | x
Cc1c(NC(=O)c2ccc(C(=O)Nc3c(C)n(C)n(-c4ccccc4)c3=O)cc2)c(=O)n(-c2ccccc2)n1C | -4 | 1 | 16 | 3 | 2 | -2 | x
Cc1c(N)ccc(-n2nc3ccccc3n2)c1C | 4 | 5 | 11 | 3 | 1 | 1 | x
O=C(Nc1ccc(Cl)cc1)C(Cl)C(=O)c1ccccc1 (stereo unspecified) | 2 | -4 | 6 | 0 | 1 | 46* | 38*
O=[N+]([O-])c1cc(O)c2ncccc2c1 | -7 | -51 | x | x | 3 | 37* | 12*
CCOc1cc(C(c2c(C)[nH][nH]c2=O)c2c(C)[nH][nH]c2=O)ccc1OCc1ccc([N+](=O)[O-])cc1 | -13 | -11 | 9 | 4 | -1 | 99* | 0.33*
CCOC(=O)C1=C(C)n2c(s/c(=C/c3cccc([N+](=O)[O-])c3)c2=O)=NC1c1ccc(O)c(OC)c1 (stereo unspecified) | x | 8 | 9 | -1 | 3 | 35* | 36*
O=C(Cc1cc(=O)[nH][nH]1)N/N=C/c1cccc2ccccc12 | 1 | -15 | 18 | -3 | 1 | 94* | 7.3*
CC(=O)N1CC2(c3ccccc3)CN(C(C)=O)CC(c3ccccc3)(C1)C2=O | -4 | 12 | 3 | 4 | 1 | 62* | >38
CSCCC(NS(=O)(=O)c1ccccc1)C(=O)OCc1cc(=O)oc2cc(O)ccc12 (stereo unspecified) | -6 | -6 | -2 | 17 | 1 | -23 | x
COC1(OC)C(/C=C/c2ccc(C)cc2)C(C#N)(C#N)C1(OC)OC (stereo unspecified) | 0 | -12 | 1 | -8 | -1 | 59* | >38
O=C(NCC(c1ccco1)N1CCCC1)c1cccc(S(=O)(=O)N2CCOCC2)c1 (stereo unspecified) | -2 | -2 | -1 | 2 | -2 | x | x
Cc1cc(O)ccc1Nc1cc(-c2cccc(N)c2)ncn1 | x | x | 14 | 1 | x | x | x
Cc1[nH]nc2c1C(CC(C)C)C(C#N)=C(N)O2 (stereo unspecified) | -2 | -4 | 0 | 3 | -1 | 72* | 21*
C[C@H](CO)N1C[C@H](C)[C@@H](CN(C)C(=O)Nc2ccc(F)cc2)Oc2ncc(-c3ccc(F)cc3)cc2C1=O | x | x | 4 | 3 | x | x | x
Cc1cc(-c2ccc(/C=N/n3cnnc3)o2)c(C)c([N+](=O)[O-])c1 | 0 | -2 | 24 | 0 | 2 | 4 | x
Cc1ccc(-n2nc3c(=O)n(CC(=O)NCCc4ccccc4C)nc(C)c3c2C)cc1 | -2 | -18 | 0 | -1 | 2 | 2 | x
SMILES | Mtb betalactam | Rv3671c protease | GDH-TPI inh | Mtb FBA inh | UGM FP inh | RecA intein inh | GFP chromophore
Cc1ccc(CCN2CC(C(=O)NC3CCC(C)CC3)CC2=O)cc1 (stereo unspecified) | x | x | -1 | -2 | x | x | x
COc1ccc(N2CCN(C(=O)c3ccc(Oc4ccc(C(F)(F)F)cn4)cc3)CC2)cc1 | 64 | 1 | 14 | -2 | 0 | 31* | >38
CCOC(=O)c1sc2cccc(Cl)c2c1N | -5 | 3 | 5 | 2 | 0 | 4 | x
CCC(=O)Nc1cccc(-c2cn3ccccc3n2)c1 | -8 | -5 | 3 | 27 | 0 | 2 | x
Cc1ccc(C(=O)OCn2ncc(Cl)c(Cl)c2=O)cc1 | 100 | -10 | 4 | -1 | 0 | 75* | 6.4*
C[C@H](CO)N1C[C@H](C)[C@@H](CN(C)C(=O)C2CCCCC2)OCc2cn(nn2)CCCC1=O | x | x | 5 | 2 | x | x | x
Cc1nc2scc(C)n2c(=O)c1S(=O)(=O)NCCc1ccccc1 | 4 | 1 | 20 | 22 | 0 | 0 | x
CCc1[nH]nc2c1C(c1ccsc1)C(C#N)=C(N)O2 (stereo unspecified) | -14 | 4 | 8 | -3 | 0 | 77* | 26*
COc1ccc(N2CCN(S(=O)(=O)CCNC(=O)COc3ccccc3C)CC2)cc1 | -2 | -2 | 1 | 1 | 4 | 4 | x
CCc1ccc(NC(=O)COc2cccc(-n3cnnn3)c2)cc1 | -1 | -10 | 4 | 2 | 0 | -1 | x
Oc1ccccc1OCc1nc2ccccc2s1 | -4 | -5 | 8 | 1 | 2 | -2 | x
CC1=NN(c2ccccc2)C(=O)/C1=C\c1cc(C)n(-c2cccnc2)c1C | -11 | -6 | 4 | 0 | -2 | 33* | 31*
O=C(Cc1cc(=O)[nH][nH]1)N/N=C/C(Cl)=C/c1ccccc1 | 2 | -27 | 7 | -1 | -1 | 81* | 6*
O=c1oc2cc(Oc3c([N+](=O)[O-])cc(C(F)(F)F)cc3[N+](=O)[O-])ccc2c2c1CCCC2 | 85 | -3 | 22 | + | 3 | 41* | 0.96*
N#CC1=C(N)N(c2ccccc2)C(c2ccccc2)C1(C#N)C#N (stereo unspecified) | 19 | 12 | 10 | 16 | 3 | 43* | 31*
Cc1cc(C)c2c(N)c(C(=O)NN3CC(=O)N(c4cccc(Cl)c4)CC3=O)sc2n1 | 2 | 4 | 3 | 15 | 1 | -10 | x
O=C(C(=C1N(Cc2ccc(Cl)nc2)CCN1Cc1ccc(Cl)nc1)[N+](=O)[O-])C(Cl)Cl | -6 | 2 | 13 | -1 | -4 | 76* | 6.5*
O=C1/C(=C/Nc2ccc3c(c2)OCO3)CCc2ccccc21 | 91 | -5 | 5 | -5 | -1 | 49* | 3.2*
Oc1ccc(Nc2nc(-c3ccc4ccccc4c3)cs2)cc1 | 93 | 4 | 4 | -1 | 3 | 34* | 20*
CN1CCN2c3ccc(N)cc3CC3(C(=O)NC(=O)NC3=O)C2C1 (stereo unspecified) | x | x | 3 | 1 | x | 55* | >38
O=C(NC1C(=O)NNC1c1ccccc1)c1ccccc1 (stereo unspecified) | 0 | -6 | -1 | -2 | -3 | 69* | 25*

Screening results from PubChem BioAssay.
